Bioassay records from PubChem BioAssay.
In the library only some 19% were active in any assay of this set; here they are far more common.
HepG2 viability = kills HepG2 cells in TGF-b inhibitor counter-screen | HepG2 CAGA-GFP viability, ATP luminescence, 18 h | Potency, µM (highest dose often 46.1 µM), without a hit: at the top dose activity change, negative = cytotoxicity, hits mostly cytotoxic | 0.76% of 410,000 active; further: potency means the concentration at half of the fitted maximal effect
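HepG2 CAGA-GFP cells (1000/well, DMEM with 1% FBS) received compound, then TGF-beta at 500 pg/mL final, and were incubated 18 hours at 37 degrees C. Viability was read by CellTiter-Glo luminescence. Media-only wells were set as complete cell-killing and DMSO as no toxicity.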
DT40 TDP1 CPT = growth inhibition of DT40 Tdp1-/-;hTDP1 cells with camptothecin (screen for TDP1 inhibitors) | Potency, µM (highest dose often 46.2 µM), for the others: at the highest dose activity change, negative = growth inhibition, actives largely listed as inhibitors | chicken DT40 Tdp1-/-;hTDP1 cells + 20 nM CPT, ATP luminescence, 48 h | 12% of 420,000 active; further: potency means the concentration at half of the fitted maximal effect; on the % scale 0 is the no-effect control and ±100 the full control effect; nearly all actives have a fitted effect of over 55% in size
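Cell growth measured by CellTiter-Glo luminescence after a minimum 48 h, 37 C compound exposure with 20 nM CPT in Tdp1-knockout DT40 cells stably expressing hTDP1, seeded 400/well; qHTS titration format.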
DT40 TDP1 no CPT = qHTS for Inhibitors of human tyrosyl-DNA phosphodiesterase 1 (TDP1): qHTS in cells in absence of CPT | DT40 Tdp1-/- hTDP1 cells, no CPT, ATP luminescence, 48 h | Potency, µM (top dose mostly 46.2 µM), for inactives: at the highest dose activity change, negative = growth inhibition, actives largely listed as inhibitors | 15% of 420,000 active; further: potency means the concentration at half of the fitted maximal effect; on the % scale 0 is the no-effect control and ±100 the full control effect; nearly all actives have a fitted effect of over 55% in size
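Compound effects on proliferation are scored in DT40 Tdp1-/-;hTDP1 cells in the absence of CPT. ATP levels (CellTiter-Glo luminescence) are recorded after a ≥48 hr, 37 °C incubation.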
TDP1 inh = blocks human tyrosyl-DNA phosphodiesterase 1 | Potency, µM (highest dose often 130 µM), for inactives: at the top dose activity change, negative = inhibition, usual class: inhibitors | Q9NUW8 | 0.28% of 350,000 active | recombinant TDP1, AlphaScreen DNA substrate cleavage; further: potency means the concentration at half of the fitted maximal effect; on the % scale 0 is the no-effect control and ±100 the full control effect; nearly all actives have a fitted effect of over 40% in size
Target sequence (Q9NUW8 whole entry, looked up): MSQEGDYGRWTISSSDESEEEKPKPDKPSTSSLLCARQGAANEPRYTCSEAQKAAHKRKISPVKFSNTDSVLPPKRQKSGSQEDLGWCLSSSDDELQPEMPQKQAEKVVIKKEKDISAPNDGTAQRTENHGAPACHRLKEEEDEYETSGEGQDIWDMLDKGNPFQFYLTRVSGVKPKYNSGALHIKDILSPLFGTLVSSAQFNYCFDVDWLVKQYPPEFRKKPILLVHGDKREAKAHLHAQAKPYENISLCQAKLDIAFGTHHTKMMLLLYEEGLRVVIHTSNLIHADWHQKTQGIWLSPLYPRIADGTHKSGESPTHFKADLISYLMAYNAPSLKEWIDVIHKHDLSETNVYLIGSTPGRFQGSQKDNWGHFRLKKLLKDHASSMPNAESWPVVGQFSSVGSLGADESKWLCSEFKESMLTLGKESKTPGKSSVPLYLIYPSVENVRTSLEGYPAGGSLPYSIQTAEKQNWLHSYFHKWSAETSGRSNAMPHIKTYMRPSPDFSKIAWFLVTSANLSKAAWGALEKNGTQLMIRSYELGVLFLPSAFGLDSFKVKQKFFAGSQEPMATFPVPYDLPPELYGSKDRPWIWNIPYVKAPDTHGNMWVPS
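Enzyme-compound mixtures sat 15 min at room temperature, followed by a 5 min reaction with 15 nM final substrate and 10 min with AlphaScreen beads. Recombinant human Tdp1 was used at 1 nM final.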
TGFb SMAD3 inh = blocks TGF-b signaling. HepG2 CAGA-GFP TGF-b/SMAD3 reporter, GFP fluorescence, 18 h; TGF-beta stimulated, 500 pg/mL final. Potency, µM (top dose mostly 46.1 µM), for the others: top-dose activity, negative = inhibition, hits mostly inhibitors. 1.2% of 410,000 active. AID 588855; further: potency means the concentration at half of the fitted maximal effect; on the % scale 0 is the no-effect control and ±100 the full control effect; nearly all actives have a fitted effect of over 65% in size
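Read-out: total well GFP (ex488/em500-530) summed from mean per-cell fluorescence. Cells: HEPG2 CAGA-GFP, 1% FBS DMEM, 18 h at 37 degrees C with 500 pg/mL final TGF-beta. Unstimulated wells served as the full-inhibition control; stimulated DMSO wells = 0%.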
IL1B secr inh = blocks inflammasome-driven IL-1 beta release. THP-1 LPS/ATP IL-1B secretion, AlphaLISA, 16 h; stronger effect = lower value. activity change, % at 57.5 µM. 4.7% of 360,000 active. AID 743279; in the data active means activity change below about -50%; inconclusive means mostly about -30% to -49%; further: on the % scale 0 is the no-effect control and ±100 the full control effect
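THP-1 cells pretreated 1 hr with compounds (up to 57.5 uM final), then stimulated with LPS (250 ng/mL final) plus ATP (1.25 mM final); secreted IL-1B measured by AlphaLISA after 16 hr, decreased signal indicating inhibition.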
Numbers without * were called inactive; ? = inconclusive; · = no result shown; [ ] = remark or other dose. Unless noted, the call rests on the fitted dose curve; in most records, active means well fitted curve in the direction sought with a large enough effect; inconclusive means small, poorly fitted or top-dose-only effect, or another doubt; inactive means no such curve, though single readings can be large; an effect the other way counts as inactive or inconclusive.

SMILES	HepG2 viability	DT40 TDP1 CPT	DT40 TDP1 no CPT	TDP1 inh	TGFb SMAD3 inh	IL1B secr inh
O=C(c1noc2c1CCCC2)N1CCCC(N2CCN(c3ccccc3F)CC2)C1 (configuration not stated)	-10.3%	29.1µM*	?	5.3%	-6.6%	0.0
Cc1onc(-c2ccccc2Cl)c1C(=O)NNC(=O)c1ccc(F)cc1	-1.4%	2.7%	-1.1%	9.6%	20.7%	-1.2
O=C(COc1ccc([N+](=O)[O-])cc1)NCC1(N2CCOCC2)CCCCC1	-1.8%	-28.6%	?	5.7%	-9.6%	·
CCN(CC(=O)N1CCN(Cc2ccccc2)CC1)S(=O)(=O)c1ccc(C)cc1	-4.3%	?	?	5.7%[56.1 µM]	-6.2%	5.1
CCCCCCCCCCOC(=O)NC1CCS(=O)(=O)C1 (configuration not stated)	-30.0%	?	20.6µM*	-4.6%	-28.0%	-4.3
O=c1oc(=S)oc2c1[C@H](c1ccc(Cl)cc1)O[C@H](C1CCCC1)C2	·	?	23.1µM*	·	·	27.8
O=C(NCc1ccco1)c1ccc2c(c1)N(Cc1ccccc1F)C(=O)c1ccccc1S2=O (configuration not stated)	-7.4%	-19.1%	?	4.6%	1.6%	·
O=C(NC1CCCC1)c1ccc(CSc2nc3cccnc3n2Cc2ccc(F)cc2)cc1	0.6%	-1.0%	-14.9%	-1.2%	9.5%	·
COc1cccc(-c2ccc3c(c2)O[C@@H](CN(C)Cc2cncnc2)[C@@H](C)CN([C@H](C)CO)S3(=O)=O)c1	-31.4%	23.1µM*	9.2µM*	·	?	0.9
N#CCN1CCN(CCC(=O)Nc2ccc(OCc3ccccc3)cc2)CC1	-12.8%	-16.7%	23.1µM*	2.9%	21.7%	-2.7
CCNc1ncc2nc(-c3ccccc3)c(=O)n(C)c2n1	·	-1.0%	1.3%	·	·	·
COC(=O)c1c(N2C(=O)CC(Sc3ccccc3C(=O)O)C2=O)sc2c1CCCC2 (configuration not stated)	1.3%	?	7.31µM*	-8.2%	13.4%	12.8
Cc1cccc(NC(=O)CN2CCN(C(=O)C3CCC3)CC2)c1C	-73.4%	-20.8%	-0.6%	-1.8%[56.1 µM]	-4.8%	26.4
O=C(COc1ccccc1[N+](=O)[O-])N1CCC(c2nc3ccccc3o2)CC1	-17.9%	?	18.4µM*	0.5%	-16.8%	·
CC(=O)Nc1ccc(NC(=O)C(C)Sc2nnc(C3CC3)n2-c2ccccc2)cc1 (configuration not stated)	-38.7%	2.8%	10.8%	2.0%	-0.7%	14.6
COc1ccc(C(=O)Nc2ccc(-c3ccc(C)o3)cc2)cc1S(=O)(=O)N1CCOCC1	-29.0%	?	20.6µM*	3.1%	-19.1%	-19.4
Cc1ccccc1NC(=O)CSc1nc(-c2ccccc2C)nc2cc(=O)[nH]n12	-38.2%	-10.0%	?	7.9%	3.55µM*	·
CCOC(=O)c1c(S(=O)(=O)N2CCC(C(=O)NCc3cccc(C)c3)CC2)c(C)n(C)c1C	-13.1%	0.0%	-13.9%	2.5%	-27.1%	·
CCOC(=O)c1c(C)[nH]c(C)c1S(=O)(=O)NCC(=O)NCc1ccccc1C	-0.1%	-12.1%	-15.0%	-2.6%	-0.4%	·
CN(CC(=O)NCc1ccccc1Cl)S(=O)(=O)c1ccc2c(c1)c(=O)n(C)c(=O)n2C	10.4%	-6.8%	-3.1%	4.6%	-4.6%	·
O=C1/C(=C/c2ccc([N+](=O)[O-])cc2)C=C(c2ccccc2)N1c1ccccc1	-9.7%	?	?	3.1%	-1.1%	-0.3
CC(=O)N1CCCN(Cc2cn(-c3cccc(C)c3)nc2-c2cccc(F)c2)CC1	-30.2%	?	16.4µM*	·	-20.6%	-22.9
O=C(Cc1ccc(Cl)cc1)N/N=C/c1ccc(O)c(O)c1	-54.2%	?	13µM*	·	?	13.5
COc1ccc(CNC(=O)C2Cc3c(-c4ccccc4Oc4ccccc4)ccnc3O2)cc1OC (configuration not stated)	-10.8%	18.4µM*	20.6µM*	·	?	-28.7
COc1cc(C)ccc1OCCSc1nc(-c2cccc(C)c2)nc2cc(=O)[nH]n12	-8.0%	16.4µM*	20.6µM*	5.3%	-10.3%	·
SMILES	HepG2 viability	DT40 TDP1 CPT	DT40 TDP1 no CPT	TDP1 inh	TGFb SMAD3 inh	IL1B secr inh
Cc1ccc(Cl)cc1N1CCN(C(=O)Cn2ncc3c([nH]c4ccccc43)c2=O)CC1	-1.6%	?	?	2.5%	-2.3%	·
COc1ccc(NC(=O)C2(S(=O)(=O)c3ccc(C)cc3)CC2)c(OC)c1	-19.4%	-10.5%	-21.7%	0.0%	5.0%	·
COc1ccc(-c2cc3nccc(-c4cc(Cl)c(C)cc4O)n3n2)cc1	-5.2%	-6.1%	-17.2%	-3.2%	-35.7%	·
Cc1ccccc1OCC(=O)Nc1ccccc1C(=O)OCc1cc(=O)n2c(C)csc2n1	-28.9%	2.59µM*	4.61µM*	-3.8%	-21.0%	·
CN1CC=C2C(C#N)=C(N)C(C#N)(C#N)C(c3cccc(Cl)c3Cl)C2C1 (configuration not stated)	-30.4%	23.1µM*	?	9.3%	12.1%	-103.2*
CCN1/C(=N\N)c2cccc3cccc1c23	-29.9%	?	20.6µM*	-2.7%	8.4%	3.7
COc1cccc(NC(=O)/C(C#N)=C\c2cn(Cc3ccc(C)cc3)c3ccccc23)c1	-32.0%	10.3µM*	5.8µM*	0.4%[12.3 µM]	?	·
COc1ccc(-n2nc3ccc(NC(=O)c4cccc(OCCC(C)C)c4)cc3n2)cc1	-1.8%	18.4µM*	7.31µM*	-0.4%[12.3 µM]	-20.8%	·
CCOc1ccc(OCc2cccc(C(=O)O)c2)cc1	-66.9%	14.6µM*	8.2µM*	1.0%	-5.3%	8.4
Clc1cccc(N2CCN(c3ncnc4c3nc3n4CCCCC3)CC2)c1	-46.8%	14.6µM*	10.3µM*	6.4%	?	·
O=C(NC1CC1)c1ccc(Cn2c(SCc3ccc(F)cc3)nc3cccnc32)cc1	-19.6%	-29.6%	-28.7%	7.5%	?	·
CCc1nnc(NC(=O)c2ccncc2)s1	-27.4%	1.1%	-3.6%	3.1%	-14.3%	1.0
Cc1cccn2c(=O)c3cc(C(=O)O)n(C)c3nc12	-18.1%	-7.3%	-8.8%	5.1%	-24.6%	16.3
COc1cc(OC)c(C(=O)N2CCN(c3ccccn3)CC2)cc1OC	-15.7%	-7.1%	4.8%	1.7%	9.9%	67.7
COc1cccc(N2CC(NC(=O)c3ccc(S(=O)(=O)N4CCOCC4)cc3)CC2=O)c1 (configuration not stated)	7.1%	?	?	2.6%	-1.7%	·
COc1cccc(NC(=O)c2oc3ccccc3c2NC(=O)c2ccccc2C)c1	-30.3%	10.3µM*	?	-6.4%	-0.8%	·
CC(=O)n1nc2nc(C)cc(C)c2c1N	12.0%	-15.8%	1.8%	3.1%	1.8%	35.2
